PGC1a acetyl inh – inhibitors of PGC1a acetylation signal, primary screen, cell-based, U2OS, AlphaScreen, inhibitor mode; AlphaScreen anti-acetyl-lysine; with virally co-expressed GCN5 acetyltransferase; inhibition, % at 15.6 µM; hit rate 0.17% among 350,000;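 active = every replicate shows inhibition of at least 40%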;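 also: 0% = neutral control wells and 100% = positive control wells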
ERp5 inh – inhibitors of ERp5-driven insulin aggregation, primary screen, biochemical, turbidity, absorbance 650 nm, single point. Protein disulfide-isomerase A6 (Homo sapiens), Q15084. 90 min. inhibition, % at 9.99 µM. hit rate 0.05% among 350,000. AID 651711, 2012;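 active = mean replicate inhibition above about 25%, with every replicate also reaching it, limit read from the data, passing the limit was not always enough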
CaV13 ICDI inh – Primary screen for inhibitors of IQ motif and Ca2+-dependent inactivation inhibitor domain binding in CACNA1D, Förster resonance energy transfer in living cells, …; HEK cells, CFP/YFP FRET ICDI-IQ, plate reader, 10 min; percent FRET-ratio fall versus neutral wells; hit rate 0.098% among 340,000; inhibition, % at 12.3 µM;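 active = mean replicate inhibition of at least 30% and at least 1% of replicates passing that level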;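 also: 0% = median of the neutral control wells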
ERAP1 HTS inh – human ERAP1 aminopeptidase inhibitors, primary screen, biochemical, single point, plate reader; Endoplasmic reticulum aminopeptidase 1 (Homo sapiens), Q9NZ08; inhibition, % at 10.7 µM; AID 652197, 2013; recombinant ERAP1, Leu-AMC fluorescence, 60 min; hit rate 0.15% among 340,000;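 active = mean replicate inhibition of at least 30%, or all replicates individually reaching that 30% level; inactive = mean below 30% and not every replicate reaching it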;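 also: 0% = neutral control wells and 100% = L-leucinethiol positive control wells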
PglD DTNB – C. jejuni PglD acetyltransferase inhibitors, primary screen, biochemical, DTNB colorimetric, single point; purified PglD enzyme, DTNB colorimetric CoA detection; inhibition, % at 12.5 µM; hit rate 0.098% among 360,000; AID 602405, 2012; in the data active = inhibition above about 16%, passing the limit was not always enough
PDI inh – inhibitors of human PDI, primary screen, biochemical, turbidity, single point, plate reader | AID 588391, 2011 | PDI insulin aggregation turbidity, A650, 90 min | hit rate 0.052% among 350,000 | inhibition, % at 10 µM;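 active = mean inhibition across replicates of 30% or more, whatever share of single replicates reach that level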
Target sequence (P07237 whole entry, looked up): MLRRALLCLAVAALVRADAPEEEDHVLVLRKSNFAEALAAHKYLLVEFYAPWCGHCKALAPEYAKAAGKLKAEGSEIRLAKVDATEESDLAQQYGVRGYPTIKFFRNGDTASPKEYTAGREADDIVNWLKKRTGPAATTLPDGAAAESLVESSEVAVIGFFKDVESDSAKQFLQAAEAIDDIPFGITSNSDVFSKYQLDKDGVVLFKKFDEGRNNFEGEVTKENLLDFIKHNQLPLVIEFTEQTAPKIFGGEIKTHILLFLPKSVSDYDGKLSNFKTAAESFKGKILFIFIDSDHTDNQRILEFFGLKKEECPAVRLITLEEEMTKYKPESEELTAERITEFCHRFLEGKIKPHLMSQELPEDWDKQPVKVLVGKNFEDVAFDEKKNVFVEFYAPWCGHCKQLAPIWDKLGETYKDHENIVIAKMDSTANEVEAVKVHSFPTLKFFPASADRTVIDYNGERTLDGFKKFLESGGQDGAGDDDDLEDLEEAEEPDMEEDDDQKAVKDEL
* marks the source's active call; other numbers are inactive results; / = not tested or not shown; ! = not active in a repeat. The list is not random: actives were taken first. Their share in the collection is about 0.46%.

SMILES | PGC1a acetyl inh | ERp5 inh | CaV13 ICDI inh | ERAP1 HTS inh | PglD DTNB | PDI inh
CCCCN(c1ccccc1)c1ncnc(N)c1[N+](=O)[O-] | 52.0* | -2.2 | -7.6 | -0.5 | 2.5 | -9.9
CC(C)CC1NC(=S)N(C2CCCCC2)C1=O (stereo not given) | 11.5 | / | -1.6 | / | 8.0 | 7.8
CCOc1ccc(C2C(C(=O)OC)=CN(CCOC)C=C2C(=O)OC)cc1 | 4.2 | / | -4.0 | / | 2.4 | 0.4
CCCOc1ccc2ccccc2c1/C=C1\SC(=O)NC1=O | 75.8* | 0.8 | -10.9 | -1.8 | -7.3 | -16.9
CCc1ccccc1NC(=O)C1CCN(C(=O)c2cccs2)CC1 | / | 0.6 | -3.8 | -3.9 | -2.0 | -6.6
O=C(c1cccc(F)c1)N1CCCCN2[C@H](CO)[C@@H](c3ccc(-c4ccc(F)cc4)cc3)[C@H]2C1 | 2.1 | 4.2 | / | -2.5 | -1.4 | /
Cc1cc(C(=O)Nc2cccc3c2O[C@@H](CN(C)S(=O)(=O)c2ccc(Cl)cc2)[C@@H](C)CN([C@@H](C)CO)C3=O)n(C)n1 | 13.1 | 26.0* | / | -1.0 | 0.9 | /
CCSS(=O)(=O)c1cccc2cccnc12 | 8.4 | 1.7 | -4.8 | 95.5* | 12.1 | 0.1
COc1cccc(N2CCN(c3ncnc4c3[nH]c3ccccc34)CC2C)c1 (stereo not given) | / | / | -5.4 | / | / | /
O=C(Oc1ccc(O)cc1)C12CC3CC(CC(C3)C1)C2 | / | -0.9 | -19.2 | 0.6 | / | 65.3*
CCC(=O)Nc1ccc2c(c1)OC[C@H](C)N(Cc1cccnc1)C[C@H](C)[C@H](OC)CN(C)C2=O | -1.0 | 28.6* | / | -6.7 | 3.0 | /
Cc1noc(C)c1C(=O)OCC(=O)NCCc1ccc(Cl)cc1 | -3.3 | / | -4.0 | / | 0.2 | 35.4*
COCC#Cc1cnc2c(c1)C(=O)N([C@@H](C)CO)C[C@@H](C)[C@@H](CN(C)C(=O)NC1CCCC1)O2 | 1.0 | -14.7 | / | 1.8 | 6.6 | /
COc1ccc(NC(=O)N[C@@H]2CC[C@H](CCn3cc(-c4ccccc4F)nn3)O[C@H]2CO)cc1 | 61.6* | 3.6 | / | 3.2 | -4.6 | /
C[C@H]1CN([C@@H](C)CO)C(=O)c2cc(C#CC(C)(C)O)cnc2O[C@@H]1CN(C)C(=O)C1CCC1 | 100.7* | 5.2 | / | 3.0 | 0.0 | /
CN(C)C(=O)C[C@H]1C[C@H]2c3cc(NS(C)(=O)=O)ccc3O[C@H]2[C@H](CO)O1 | 0.1 | 68.2* | / | -0.4 | 1.1 | /
COc1cc(/C=C(/C#N)C(=O)NCCCc2ccccc2)ccc1OCC(=O)O | -10.2 | 0.7 | 19.3 | 35.3* | -2.1 | -3.8
CN(C)C(=O)C[C@H]1C[C@H]2c3cc(NS(C)(=O)=O)ccc3O[C@H]2[C@@H](CO)O1 | -6.0 | 33.1* | / | 1.4 | 0.7 | /
CC1(Cc2ccc(Cl)cc2)C(=O)Nc2ccc(-c3cccnc3)cc21 (stereo not given) | 45.9* | 2.7 | -4.8 | -0.7 | -5.1 | 10.8
C[C@@H]1CN([C@H](C)CO)C(=O)Cc2cc(NC(=O)Nc3ccccc3)ccc2O[C@@H]1CN(C)C(=O)Nc1ccc(C(F)(F)F)cc1 | -0.7 | / | / | / | -0.4 | /
Cc1ccc(NC(=O)C2CCCN2C(=O)c2cccs2)c(C)c1 (stereo not given) | / | 2.3 | -3.3 | 55.9* | -2.0 | -3.0
O=C(Nc1ccc(C(F)(F)F)cc1)N1C[C@@H]2N[C@H](C1)C2c1ccc(-c2cccc(F)c2)cc1 (stereo not given in full) | 62.5*! | -0.6 | / | -3.6 | / | /
O=C(C[C@@H]1CC[C@H]2[C@@H](COC[C@H](O)CN2C(=O)Nc2cccc(F)c2)O1)NCc1ccccc1F | -5.4 | 1.7 | / | -4.5 | 18.6* | /
COc1ccc2nc3cc(Cl)ccc3c(Nc3cc(CN4CCCC4)c(O)c(CN4CCCC4)c3)c2n1 | 71.7* | 4.8 | -4.9 | -0.6 | 6.7 | -1.5
N#C/C(=N\O)c1nc2ccccc2[nH]1 | / | / | -5.6 | / | / | -1.7
SMILES | PGC1a acetyl inh | ERp5 inh | CaV13 ICDI inh | ERAP1 HTS inh | PglD DTNB | PDI inh
COC(=O)C1=CN(CC2CCCO2)C=C(C(=O)OC)C1c1cccc(O)c1 (stereo not given) | 0.8 | 3.7 | 82.6* | -148.2 | / | 7.4
COc1cccc(-c2cnc3c(c2)C(=O)N([C@@H](C)CO)C[C@@H](C)[C@H](CN(C)Cc2ccncc2)O3)c1 | -1.0 | 0.3 | / | -2.1 | 2.8 | /
COc1ccc(NC(=O)Nc2cccc3c2O[C@@H](CN(C)C(=O)Nc2ccc(C(F)(F)F)cc2)[C@@H](C)CN([C@H](C)CO)C3=O)cc1 | 4.2 | / | / | / | 6.3 | /
N#Cc1cccc(-c2ccc3c(c2)[C@H]2[C@H](CCN2S(=O)(=O)c2cccc(F)c2)[C@H](CO)N3)c1 | 9.0 | -3.1 | / | 1.1 | 0.0 | /
CC1=CC(C)C2(COC(c3ccc[n+](C)c3)OC2)C(C)C1 (stereo not given) | -13.2 | -5.8 | 0.5 | 106.5* | / | -1.1
CNC(=O)C[C@H]1CC[C@@H]2[C@H](COc3ccc(NC(=O)NCc4ccccc4)cc3C(=O)N2C)O1 | -5.7 | / | / | / | -1.1 | /
CCOC(=O)N1CCN(C(=O)c2cc(Cl)c(Cl)cc2C(=O)O)CC1 | 84.4* | 5.8 | -5.6 | -0.3 | / | -5.8
CCCc1cc(N2CCOCC2)n2ncc(-c3ccccc3)c2n1 | -8.1 | -4.4 | -5.1 | 4.3 | -7.4 | -2.6
CCCC(=O)N1CC2(CN(C(=O)CC3CC3)C2)c2c(n(C)c3cc(OC)ccc23)[C@H]1CO | / | 7.6 | / | 1.8 | / | /
C#CC(=O)N(c1ccc(OC)cc1OC)C(C(=O)NC1CCCC1)c1cccs1 (stereo not given) | 94.5* | 1.0 | -6.4 | 1.5 | / | 15.1
COc1ccc2c3c(n(C)c2c1)[C@H](CO)N(C(=O)Nc1ccc(F)cc1)CC31CCN(C(=O)CC2CC2)CC1 | 26.5 | -0.1 | / | 0.5 | / | /
COCC(=O)N1CC2(C1)[C@@H](c1ccc(-c3ccc(F)cc3)cc1)[C@H](CO)N2C(C)=O | / | 0.4 | / | / | / | /
COc1ccc(CN(C)C[C@@H]2Oc3ccc(NC(=O)Nc4ccc(F)cc4)cc3C(=O)N([C@H](C)CO)C[C@H]2C)cc1 | -0.4 | -6.7 | / | 1.8 | 7.0 | /
O=[N+]([O-])c1cnccc1Nc1cccc(F)c1 | / | / | -4.5 | / | -5.4 | 1.4
COc1ccccc1NC(=O)c1cc[n+](C)cc1 | 2.9 | 2.0 | -4.6 | 103.4* | -2.3 | 4.0
c1ccc2c(c1)oc1c(NCCN3CCOCC3)ncnc12 | -6.0 | / | -9.6 | / | 7.4 | -3.3

High-throughput results deposited in PubChem BioAssay by Broad Institute.
